Reference: PubChem BioAssay (Tox21)
Records with an inconclusive call do not appear. Entries that show only a call come without a potency. Active and inactive are the calls of the source. Calls follow the shape of the dose curve; as a rule, active = well fitted cell-killing curve with a large enough effect in the repeat runs; inconclusive = weak or mixed curves, or effect the other way; inactive = flat fitted curve, though single readings scatter.

experiment: cAMP Responsive Elements (CRE) small molecule agonists, cell-based qHTS assay: qHTS cell viability counter screen (AID 2060914); conditions: CRE-bla HEK293T viability, CellTiter-Glo luminescence, 5 h; series mostly up to 92.4 µM;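 also: viability read after 3 h of compound exposure; nearly all actives have a fitted effect of over 50% in size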
Source text: National Center for Advancing Translational Sciences [NCATS]
Division of Preclinical Innovation [DPI]
U.S. Environmental Protection Agency [EPA]
National Institutes of Environmental Health Sciences [NIEHS]
National Toxicology Program [NTP]
U.S. Food and Drug Administration [FDA]
CREB (cyclic-AMP Responsive Element Binding Protein) is a cellular transcription factor. It binds to certain DNA sequences called cAMP Responsive Elements (CRE) and regulates the transcription of the genes. […] This cell line can be used to find agonists/antagonists of the cyclic AMP signaling pathway. The activation of the report gene under culture conditions can be detected by fluorescence intensity. This cell line has been used to screen the Tox21 10K compound library to identify agonists that induce oxidative stress. The cytotoxicity of the Tox21 compound library against the CRE-bla cell line was tested in parallel by measuring the cell viability using CellTiter-Glo assay (Promega, Madison, WI) in the same wells.
Tox21 Assay Protocol Summary:
CRE-bla Hek 293T cells were suspended in assay medium (DMEM containing 10% dialyzed FBS, 0.1 mM NEAA, 1 mM sodium pyruvate and 25 mM HEPES) and dispensed at 2,000 cells/5 uL /well into 1536-well black wall/clear bottom plates using a Multidrop Combi (ThermoFisher Scientific, Waltham, MA) dispenser. After the assay plates were incubated at 37 C/5% CO2 for 18 hrs, 23 nL of compounds dissolved in DMSO, positive controls or DMSO only was transferred to the assay plate by a pintool workstation (Kalypsys, San Diego, CA). After the plates were incubated at 37 C/5% CO2 for 3 hrs, 1 uL of LiveBLAzer B/G FRET substrate (Invitrogen, Carlsbad, CA) was added to each well using Bioraptr Flying Reagent Dispenser (FRD, Aurora Discovery, San Diego, CA). The plates were incubated at room temperature for 2 h, then fluorescence intensities were measured using an Envision plate reader (PerkinElmer, Shelton, CT) at Excitation 405nm, Emission 460nm and 530nm. The % activity was determined from the ratio of 460nm/530nm. For cell viability readout that measures cytotoxicity, 4 uL /well of CellTiter-Glo reagent was added into the assay plates using Bioraptr FRD. After 30 min incubation at room temperature, the luminescence intensity in the assay plates was measured using a ViewLux (PerkinElmer, Shelton, CT) plate reader.

Structure (SMILES)	Potency
CCCCCCCCCCCC(=O)O	inactive
CC(=O)Nc1cc([As](=O)(O)O)ccc1O	inactive
C=CCCC#N	inactive
COc1ccccc1N1CCNCC1	inactive
C[N+](=O)[O-]	inactive
CCOP(=S)(S)OCC	inactive
CC(=[OH+])/C=C(/C)[O-].CC(=[OH+])/C=C(\C)[O-].CC(=[OH+])/C=C(\C)[O-].[Fe]	inactive
CC(C)(C)OOC(C)(C)C	inactive
c1ccc2c(c1)[nH]c1cnccc12	inactive
O=c1oc2ccccc2c(O)c1C(CC(O)c1ccc(-c2ccc(Br)cc2)cc1)c1ccccc1 (stereo not given)	inactive
C=C(C)C(=O)OCCCCOC(=O)C(=C)C	inactive
C[C@H]1CC[C@@H]2[C@@H](C)[C@H]3[C@H](C[C@H]4[C@@H]5CC=C6CC(O[C@@H]7O[C@H](CO)[C@H](O)[C@H](O[C@@H]8O[C@H](CO)[C@@H](O)[C@H](O)[C@H]8O)[C@H]7O[C@H]7O[C@@H](C)[C@H](O)[C@@H](O)[C@H]7O)CC[C@]6(C)[C@H]5CC[C@]34C)N2C1 (stereo not given in full)	inactive
C[C@]12C/C(=C/O)C(=O)C[C@@H]1CC[C@@H]1[C@@H]2CC[C@@]2(C)[C@H]1CC[C@]2(C)O	inactive
O=c1oc2ccccc2c(O)c1C1CCCc2ccccc21 (stereo not given)	inactive
O=c1[nH]c2ccccc2n1CCCN1CCC(n2c(=O)[nH]c3cc(Cl)ccc32)CC1	inactive
CC(C)NCC(O)c1ccccc1Cl (stereo not given)	inactive
COC(=O)N(C(=O)N1CO[C@@]2(C(=O)OC)Cc3cc(Cl)ccc3C2=N1)c1ccc(OC(F)(F)F)cc1	inactive
CON(C)C(=O)Nc1ccc(Cl)c(Cl)c1	inactive
Cn1cc[n+](C)c1 (tested in a mixture with another compound)	inactive
Cc1cccc(OP(=O)(Oc2cccc(C)c2)Oc2cccc(C)c2)c1	inactive

Structure (SMILES)	Potency
CCCCn1cc[n+](C)c1.[Cl][Fe-]([Cl])([Cl])[Cl]	inactive
CC(C=O)Cc1ccc2c(c1)OCO2 (stereo not given)	inactive
CCOC(=O)CC(SP(=O)(OC)OC)C(=O)OCC (stereo not given)	inactive
O=[N+]([O-])c1ccc(Cl)c(Cl)c1Cl	inactive
O=c1n(Cl)c(=O)n(Cl)c(=O)n1Cl	inactive
CC(=O)C1CCOC1=O (stereo not given)	inactive
CCOP(=S)(OCC)Oc1cc(Cl)c(Br)cc1Cl	inactive
CCC(C)(CC)c1cc(NC(=O)c2c(OC)cccc2OC)on1	inactive
CCCCOC(=O)c1ccccc1C(=O)OCc1ccccc1	inactive
S=C=Nc1cccc2ccccc12	inactive
c1ccc(N=NNc2ccccc2)cc1	inactive
ClC(Cl)(Cl)Br	inactive
ClCc1ccc(Cl)cc1Cl	inactive
CN(C)[C@@H]1C(=O)C(C(N)=O)=C(O)[C@@]2(O)C(=O)C3=C(O)c4c(O)ccc(Cl)c4[C@@](C)(O)[C@H]3C[C@@H]12	inactive
CC(C)N1C(=O)N(c2ccccc2)CSC1=NC(C)(C)C	inactive
C[As+](C)(C)CC(=O)[O-]	inactive
O=C(CBr)c1ccccc1	inactive
Nc1nc(N)nc(Cl)n1	inactive
O=S(=O)(O)OOS(=O)(=O)O	inactive
CNC(=O)NC(O)C(Cl)(Cl)Cl (stereo not given)	inactive
